Test results: the supplement of paper PMC3334620
The full ranking holds about 33,000 sequences; the median of “E-score (-0.5 to 0.5)” is about -0.056, and the highest 2% start at about 0.38. What follows is part of a selection rich in the highest values, with near analogues and random picks from the rest.

Molecular target: Stb4 (UniProt P50104)
Experiment: PBM E-score (8-mer binding enrichment) (E-score (-0.5 to 0.5)); higher = stronger / more preferred TF binding
Settings: protein concentration: 200 nM; construct: GST-DNA-binding domain
Summary of the method: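 Yeast transcription factors carrying a GST tag, as full-length proteins or DNA-binding domains, were produced by PURExpress in vitro transcription/translation. About 100-200 nM protein was applied to universal all-10-mer Agilent arrays, double-stranded by primer extension on fresh or once-stripped slides. Bound protein was detected with fluorescent anti-GST, and scans were normalised with masliner. The Universal PBM Analysis Suite gave each ungapped eight-base word, pooled with its reverse complement, an E-score, a modified Wilcoxon-Mann-Whitney statistic.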

Sequence of UniProt P50104 (P50104 whole entry): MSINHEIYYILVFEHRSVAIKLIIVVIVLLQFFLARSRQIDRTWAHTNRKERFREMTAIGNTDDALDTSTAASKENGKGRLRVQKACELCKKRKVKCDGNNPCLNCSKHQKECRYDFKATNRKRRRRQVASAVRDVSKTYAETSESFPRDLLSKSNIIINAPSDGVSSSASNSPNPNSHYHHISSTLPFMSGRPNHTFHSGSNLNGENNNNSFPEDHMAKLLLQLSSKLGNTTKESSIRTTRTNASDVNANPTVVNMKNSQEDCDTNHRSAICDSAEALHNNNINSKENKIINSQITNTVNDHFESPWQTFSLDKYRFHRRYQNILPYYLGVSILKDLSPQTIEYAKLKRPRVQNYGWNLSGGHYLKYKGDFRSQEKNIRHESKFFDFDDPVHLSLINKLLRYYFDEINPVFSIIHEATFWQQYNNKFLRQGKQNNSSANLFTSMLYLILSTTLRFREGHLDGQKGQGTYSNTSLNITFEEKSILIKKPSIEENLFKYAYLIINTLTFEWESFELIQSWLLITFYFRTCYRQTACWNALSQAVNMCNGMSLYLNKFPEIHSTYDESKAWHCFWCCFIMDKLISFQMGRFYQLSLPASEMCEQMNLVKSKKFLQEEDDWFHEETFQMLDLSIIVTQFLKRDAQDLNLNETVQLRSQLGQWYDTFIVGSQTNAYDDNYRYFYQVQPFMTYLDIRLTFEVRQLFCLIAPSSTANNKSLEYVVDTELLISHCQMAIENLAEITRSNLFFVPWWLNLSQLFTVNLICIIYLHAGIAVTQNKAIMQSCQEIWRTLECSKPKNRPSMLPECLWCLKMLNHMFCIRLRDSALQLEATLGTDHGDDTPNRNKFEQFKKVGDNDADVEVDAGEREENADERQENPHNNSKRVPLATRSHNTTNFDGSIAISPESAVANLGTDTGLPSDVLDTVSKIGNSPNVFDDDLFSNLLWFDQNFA

Sequence | PBM E-score
AAGGACTC | 0.127
CTGGAGCA | -0.262
ATCTCGCC | 0.0501
AATGAAAG | -0.0359
ACCGGTTC | 0.216
CCTACCCA | -0.208
ATGCGAGA | -0.117
ACCGAAAG | 0.231
AAGGGTTC | -0.14
AGGCTCGA | -0.126
AACCGCGG | 0.291
CGGATACC | 0.41
CCTCCCGC | 0.133
GCCTAGAC | -0.139
GATCCGAA | 0.482
GATGCTTA | -0.00303
CTCGGGAA | 0.462
TCATCCCA | -0.181
CCCCCGAG | 0.352
ATCGCCCG | 0.152
CGCGCCAG | 0.104
AAATTGCG | 0.114
CGCTCGCC | -0.0544
CAGCCTGG | -0.203
ACTTTCCC | 0.121

Sequence | PBM E-score
CCAGATAC | -0.122
ATCGGGTA | 0.419
CTCTCAGC | -0.362
CTTCGGTC | 0.234
GAATACCC | 0.341
GTTCGGAA | 0.474
CCCGAGAC | 0.412
AAATTCGG | 0.389
ACGAACGG | 0.0948
TGACCCAA | -0.235
CACCGAGA | 0.222
AGGCAGTC | -0.144
CTCGAATC | -0.207
CCGAGTAG | 0.391
AGGATATC | 0.0132
AGCCGGAG | 0.379
AACGTTCG | 0.113
ATTACGCA | 0.00056
CTTCCGCA | 0.331
ATTCGGCG | 0.333
AACTAACT | 0.0909
CCCGTCGG | 0.386
AACCCGCA | 0.156
ACTCTCGC | -0.0541
CCGAGGTA | 0.401

Sequence | PBM E-score
ATGCCCAG | 0.0828
ACCATACC | 0.044
CACGTGTA | -0.0718
AGGATCCC | 0.0362
ACCCGACT | 0.33
AGTATCTC | -0.0258
GTCACCAC | -0.103
AACTCGGC | 0.364
GGACGGCC | -0.028
CAGGGAGA | -0.266
ACTCCGAA | 0.385
AACGCACC | -0.0468
CACCGAAG | 0.228
AACCGCCG | 0.22
ACTATCCG | 0.45
GACGCGAC | -0.068
CATTCTTC | -0.0802
AGCTCGGG | 0.443
AATTCCGC | 0.246
CATCCGCC | 0.4
GAGAAATC | 0.0628
CGAGTAAA | 0.143
GACGAAGC | -0.142
AACGGACA | 0.0833
CGGACAAG | 0.138

Sequence | PBM E-score
TATCCCGA | 0.398
AGGATCGA | 0.00545
AACCAAGC | -0.109
AGGTACCG | 0.254
CAGATCCC | 0.00572
TGAGAACA | -0.212
AGTATCCG | 0.436
AGTGCCGC | 0.123
CGGATATC | 0.426
TCGAGAAA | -0.141
AGCGGAAC | 0.316
CGGCCCGA | 0.444
CTATCCGC | 0.396
TTACGGAA | 0.365
GGTCCCTA | -0.115
ACCTTCGT | -0.0808
AAACTCGC | -0.0551
TCTCGGAA | 0.479
CCCGAAAC | 0.339
CACTTGAG | -0.265
TATCCGAA | 0.493
CCGAGACG | 0.41
AGCCAAGA | -0.22
AACCGATG | 0.222
AAACCCGA | 0.403

Sequence | PBM E-score
AACCCGAC | 0.324
CCGAAACA | 0.364
ACACCGTG | 0.106
GCTAAGCA | -0.217
AGGCTAGC | -0.217
ACATCCGC | 0.382
CTCGGCTA | 0.472
TAGTGAAA | -0.178
GCAAAAAA | 0.137
CACTTCCC | 0.0457
AGCTCGCG | -5e-05
TAGCGACA | -0.154
GAAATAGC | 0.0755
GGCTCGTA | -0.0188
CCTTCGGA | 0.474
ACTCGGCA | 0.428
CTCAAGGC | 0.065
AGACGAAG | -0.0901
CCTATATA | -0.103
ACGAGACC | -0.0429
ACTCTAGG | -0.212
CGAACGGA | 0.327
CCCTATAC | -0.154
CTGGCAGC | -0.168
AGTCTTCG | -0.008

Sequence | PBM E-score
AGCCATTA | 0.0954
ACAGTGCT | -0.181
AATAGGAG | -0.317
AACTCGGT | 0.286
CGATCCCG | 0.342
CCCTCTAA | -0.182
CCCGGAAC | 0.416
AAGAATAT | 0.0558
AACGAGAT | 0.0091
ACCGAAGA | 0.359
TGGAACAA | -0.2
CCGGAACG | 0.424
ACCGAGTA | 0.321
TAGTAACA | -0.0586
AGCCGAGG | 0.437
CGTCCCAA | -0.155
AAGTTCGG | 0.421
CGGATGTC | 0.426
ACGAGACG | 0.0568
CAGTTCGC | -0.194
GAACAGGA | -0.0169
CTAAATCC | 0.205
TATGCCGA | 0.411
ATACCAGC | -0.121
TCCGACCA | 0.388

Sequence | PBM E-score
GACGGATC | 0.265
ACACCCGG | 0.331
CTCTGAAC | -0.174
AGATCGGA | 0.438
AGTTCACA | -0.153
AAACTCGT | -0.228
ACACCCGC | 0.164
GGGTTTAA | 0.0372
GACAGATC | 0.0617
CCGAGGAG | 0.393
ATCCTCGA | -0.25
ATCAAGGC | -0.111
AGATCCGG | 0.366
ATTAGCCC | -0.0135
TCTTGCAA | 0.0931
CTCGGTTA | 0.44
CACCCTCG | 0.0812
ACTCTCGG | 0.416
AGCCGGCT | 0.238
CCGCCGAC | 0.217
TCCGCAGA | 0.0922
AGCTCGCA | -0.108
GTGAAAGA | 0.0652
CGAGCACC | 0.204
AGTGCCGG | 0.301

Sequence | PBM E-score
CATCCCGG | 0.342
CTTTCGTC | -0.0646
CACACTAA | -0.194
ACCAAGAA | -0.0301
CTAGCCCC | -0.0513
TAAGAGAA | -0.344
ATGCAAAT | -0.115
CACATCCG | 0.425
AGTCGTAT | -0.147
ATCTTCGA | -0.171
AAAGGCGA | -0.0639
CTACTGCA | -0.329
TATCCTGA | -0.0875
AGGGCCGA | 0.232
CATCTCGA | -0.252
CTAACCGA | 0.401
GAGGTTCA | 0.012
ATCCCGAG | 0.439
AGGTCCCG | 0.325
ACCGCAGG | 0.0861
CATTCGCC | -0.0759
AGATATGA | -0.0877
CGGAACTC | 0.401
CGGAACCG | 0.407
AATGCCGA | 0.415

Sequence | PBM E-score
AGAGACCC | -0.0488
AACGGATT | 0.155
ACCGGAAG | 0.388
GACCCTGC | 0.1
AGGGCTCA | -0.326
AAAGCCAG | -0.246
AGAAGTGC | -0.122
ACTCCAAC | -0.11
ACTGAGTC | -0.0516
CAGTCCCC | -0.362
ACGAGTAG | -0.11
CACATCCC | 0.187
ATACATGA | -0.212
GAGCCCCC | -0.168
TATCGGCA | 0.326
GGAGTGTA | 0.0839
GGCACACC | 0.0691
GAATCCTA | 0.00817
ATCTTCGG | 0.423
AGCTCATA | -0.0221
CTCCGAGA | 0.409
AATTCAAC | 0.015
GGGGTTAA | 0.0779
CACCCAGC | 0.0106
AATTCGGT | 0.278
